Reference: PubChem BioAssay AID1159580 (chemical genetic matrix, 2015)
“And” between values parts separate entries of the source, which are not always exact repeats. Equal entries are not always repeated. The campaign covered roughly 5,500 compounds. About 2,000 (36%) were called active. Inconclusive results (about 18%) are left out. Cut-off read from the data, not from the text of the source: active = normalized growth mostly below about 0.91 (no sharp cut-off); inconclusive = no clear call, values can overlap the other calls; inactive = mostly above about 0.92. The list shows a part of the results.

Assay: chemical genetic growth profiling, strain panel (AID 1159580);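 note: tested at 20 µM; growth read once vehicle control cultures reached saturation at 30 °C; 1 = growth at the plate median or of vehicle wells; lower values mean less growth of the strain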
Conditions: growth OD

Measured: normalized growth

NC1(C(=O)O)CC1
inactive: S. cerevisiae deletion strains, locus YJR075W, strain HOC1, active compounds read low 0.985 | S. cerevisiae deletion strains, locus YKL009W, strain mrt4, active compounds read low 1.03 | S. cerevisiae deletion strains, locus YKL068W, active compounds read low 1.01 | S. cerevisiae deletion strains, locus YKL085W, strain MDH1 (second series), active compounds read low 1.04 | S. cerevisiae deletion strains, locus YKL085W, strain MDH1, active compounds read low 1.04 | S. cerevisiae deletion strains, locus YKL160W, strain elf1, active compounds read low 1.04 | S. cerevisiae deletion strains, locus YKL190W, strain CNB1, active compounds read low 1.01 | S. cerevisiae deletion strains, locus YKR001C, strain vps1, active compounds read low 1.03 | S. cerevisiae deletion strains, locus YKR026C, strain gcn3, active compounds read low 1.03 | S. cerevisiae deletion strains, locus YKR091W, strain srl3, active compounds read low 1.03 | S. cerevisiae deletion strains, locus YLL001W, strain dnm1, active compounds read low 1.01 | S. cerevisiae deletion strains, locus YLL026W, active compounds read low 1.03 | S. cerevisiae deletion strains, locus YLL041C, strain sdh2, active compounds read low 1.02 | S. cerevisiae deletion strains, locus YLR027C, strain aat2, active compounds read low 1.02 | S. cerevisiae deletion strains, locus YLR039C, strain RIC1, active compounds read low 1.04 | S. cerevisiae deletion strains, locus YLR058C, strain SHM2, active compounds read low 1.01 | S. cerevisiae deletion strains, locus YLR102C, strain apc9, active compounds read low 1.01 | S. cerevisiae deletion strains, locus YLR113W, strain HOG1, active compounds read low 1.04 | S. cerevisiae deletion strains, locus YLR221C, strain rsa3, active compounds read low 1 | S. cerevisiae deletion strains, locus YLR258W, strain gsy2, active compounds read low 1.04 | S. cerevisiae deletion strains, locus YLR262C, strain YPT6 (second series), active compounds read low 1.03 | S. cerevisiae deletion strains, locus YLR262C, strain YPT6, active compounds read low 1.03 | S. cerevisiae deletion strains, locus YLR268W, strain sec22, active compounds read low 1.02 | S. cerevisiae deletion strains, locus YLR320W, strain mms22, active compounds read low 1.01 | S. cerevisiae deletion strains, locus YLR330W, strain CHS5, active compounds read low 1.01 | S. cerevisiae deletion strains, locus YLR342W, strain FKS1 (second series), active compounds read low 1.04 | S. cerevisiae deletion strains, locus YLR342W, strain FKS1, active compounds read low 1.03 | S. cerevisiae deletion strains, locus YLR357W, strain rsc2, active compounds read low 1.02 | S. cerevisiae deletion strains, locus YLR370C, strain arc18, active compounds read low 1.05 | S. cerevisiae deletion strains, locus YLR371W, strain rom2, active compounds read low 1.01 | S. cerevisiae deletion strains, locus YLR384C, strain iki3, active compounds read low 1.01 | S. cerevisiae deletion strains, locus YLR418C, strain cdc73, active compounds read low 1 | S. cerevisiae deletion strains, locus YML016C, strain PPZ1, active compounds read low 1.01 | S. cerevisiae deletion strains, locus YML032C, strain rad52, active compounds read low 1.04 | S. cerevisiae deletion strains, locus YML120C, strain ndi1, active compounds read low 1.01 | S. cerevisiae deletion strains, locus YML124C, strain tub3, active compounds read low 1.02 | S. cerevisiae deletion strains, locus YMR058W, strain fet3, active compounds read low 1.03 | S. cerevisiae deletion strains, locus YMR078C, strain ctf18, active compounds read low 1.03 | S. cerevisiae deletion strains, locus YMR125W, strain sto1, active compounds read low 1.03 | S. cerevisiae deletion strains, locus YMR129W, active compounds read low 1.02 | S. cerevisiae deletion strains, locus YMR205C, strain PFK2, active compounds read low 1.03 | S. cerevisiae deletion strains, locus YMR223W, strain ubp8, active compounds read low 1.03 | S. cerevisiae deletion strains, locus YMR231W, strain pep5, active compounds read low 1.03 | S. cerevisiae deletion strains, locus YMR263W, strain SAP30, active compounds read low 1.02 and 1 | S. cerevisiae deletion strains, locus YMR307W, strain GAS1, active compounds read low 0.989 | S. cerevisiae deletion strains, locus YNL067W, strain RPL9B, active compounds read low 1.02 | S. cerevisiae deletion strains, locus YNL071W, strain lat1, active compounds read low 1.03 | S. cerevisiae deletion strains, locus YNL128W, strain TEP1, active compounds read low 1.01 | S. cerevisiae deletion strains, locus YNL153C, strain GIM3, active compounds read low 1.02 and 0.995 | S. cerevisiae deletion strains, locus YNL175C, strain NOP13, active compounds read low 0.965 | S. cerevisiae deletion strains, locus YNL183C, strain NPR1, active compounds read low 0.964 | S. cerevisiae deletion strains, locus YNL197C, strain WHI3, active compounds read low 0.965 | S. cerevisiae deletion strains, locus YNL209W, strain ssb2, active compounds read low 1.04 | S. cerevisiae deletion strains, locus YNL224C, strain SQS1, active compounds read low 1.01 | S. cerevisiae deletion strains, locus YNL233W, strain BNI4, active compounds read low 1 | S. cerevisiae deletion strains, locus YNL248C, strain rpa49, active compounds read low 1.06 | S. cerevisiae deletion strains, locus YNL250W, strain rad50, active compounds read low 1.03 | S. cerevisiae deletion strains, locus YNL271C, strain bni1, active compounds read low 1.03 | S. cerevisiae deletion strains, locus YNL298W, strain CLA4, active compounds read low 1.03 | S. cerevisiae deletion strains, locus YNL307C, strain MCK1, active compounds read low 1.04 | S. cerevisiae deletion strains, locus YNL322C, strain KRE1 (second series), active compounds read low 1.02 | S. cerevisiae deletion strains, locus YNL322C, strain KRE1, active compounds read low 1.01 | S. cerevisiae deletion strains, locus YNR049C, strain mso1, active compounds read low 1.01 | S. cerevisiae deletion strains, locus YNR052C, strain pop2, active compounds read low 1.01 | S. cerevisiae deletion strains, locus YOL006C, strain TOP1, active compounds read low 1.05 | S. cerevisiae deletion strains, locus YOL012C, strain htz1 0.791 | S. cerevisiae deletion strains, locus YOL147C, strain pex11, active compounds read low 1 | S. cerevisiae deletion strains, locus YOR001W, strain rrp6, active compounds read low 1.01 | S. cerevisiae deletion strains, locus YOR061W, strain CKA2, active compounds read low 1.01 | S. cerevisiae deletion strains, locus YOR069W, strain VPS5, active compounds read low 1 | S. cerevisiae deletion strains, locus YOR070C, strain gyp1, active compounds read low 1.02 | S. cerevisiae deletion strains, locus YOR080W, strain dia2, active compounds read low 1.02 | S. cerevisiae deletion strains, locus YOR083W, strain WHI5 (second series), active compounds read low 0.956 | S. cerevisiae deletion strains, locus YOR083W, strain WHI5, active compounds read low 1.04 | S. cerevisiae deletion strains, locus YOR106W, strain vam3, active compounds read low 1.04 | S. cerevisiae deletion strains, locus YOR136W, strain idh2, active compounds read low 1.02 | S. cerevisiae deletion strains, locus YOR144C, strain elg1, active compounds read low 1.02 | S. cerevisiae deletion strains, locus YOR184W, strain ser1, active compounds read low 1.05 | S. cerevisiae deletion strains, locus YOR231W, strain MKK1, active compounds read low 1.03 | S. cerevisiae deletion strains, locus YOR265W, strain rbl2, active compounds read low 1.03 | S. cerevisiae deletion strains, locus YOR270C, strain vph1, active compounds read low 1.1 | S. cerevisiae deletion strains, locus YOR290C, strain snf2, active compounds read low 1.06 | S. cerevisiae deletion strains, locus YOR316C, strain cot1, active compounds read low 1.01 | S. cerevisiae deletion strains, locus YPL051W, strain arl3, active compounds read low 1.04 | S. cerevisiae deletion strains, locus YPL055C, strain LGE1, active compounds read low 1 | S. cerevisiae deletion strains, locus YPL078C, strain atp4, active compounds read low 1.05 | S. cerevisiae deletion strains, locus YPL106C, strain sse1, active compounds read low 1.03 | S. cerevisiae deletion strains, locus YPL240C, strain hsp82, active compounds read low 1.02 | S. cerevisiae deletion strains, locus YPL241C, strain CIN2, active compounds read low 0.999 and 0.995 | S. cerevisiae deletion strains, locus YPL256C, strain CLN2, active compounds read low 1 | S. cerevisiae deletion strains, locus YPR119W, strain clb2, active compounds read low 1 | S. cerevisiae deletion strains, locus YPR141C, strain kar3, active compounds read low 1.02 | S. cerevisiae deletion strains, locus YPR163C, strain tif3, active compounds read low 1.03 | S. cerevisiae deletion strains, locus YPR167C, strain met16, active compounds read low 1.02 | S. cerevisiae deletion strains, strain wtn01, active compounds read low 1.02 | S. cerevisiae strains, strain wild type, active compounds read low 1.01
